The whole screen tested about 4,400 compounds, of which about 390 (8.9%) showed an effect of 50% or more. This is one part of a sample in which strong results are shown more often than they occur.
The molecules below were run on Trypanosoma brucei (assay: DNDI: Inhibition of Human African Trypanosomiasis, SBRI 427, in vitro at 2 ug.mL-1).
Type: functional

Compound	% inhibition [%]
CCOc1ccc(-c2nc(CNC(C)C3CCCCC3)co2)cc1 (configuration not stated)	87
COc1ccc(-c2nc(CNCc3cccc(C(F)(F)F)c3)co2)cc1	-13
O=Cc1nccn1Cc1coc(-c2ccc(F)cc2)n1	-8
COc1cc(-c2nc(CNC(C)c3ccccc3)co2)cc(OC)c1OC (configuration not stated)	0
CCN(Cc1ccccc1)Cc1coc(-c2cccc(OC)c2)n1	-7
CCOC(=O)C1CCCCN1Cc1coc(-c2ccccc2OCC)n1 (configuration not stated)	3
C1=CCN(Cc2coc(-c3ccco3)n2)CC1	30
Cc1ccc(-c2nc(CNCC(C)(C)CN(C)C)co2)cc1	10
Cc1ccc(/C(=N/O)NCC2CCCCC2)c(OCc2ccccn2)n1	43
Cc1ccc(/C(=N/O)NC2CCCC2)c(Oc2ccc(F)cc2)n1	23
CCN(CCC#N)Cc1coc(-c2cc(OC)c(OC)c(OC)c2)n1	-11
COc1ccc(CCN(C)Cc2coc(-c3ccc(O)cc3)n2)cc1OC	-29
CCC(C)(C)N/C(=N\O)c1ccc(Oc2cc(C)cc(C)c2)nc1	95
COc1ccc(Oc2ncccc2/C(=N/O)N(C)Cc2ccco2)cc1	-11
O/N=C(\NC1CCCCC1)c1cccnc1OCC(F)(F)F	71
Fc1cccc(-c2nc(CNCc3cccnc3)co2)c1	17
COCCN(/C(=N\O)c1ccc(C)nc1Oc1cccc(C)c1)C(C)C	23
CC(C)COc1ncccc1/C(=N/O)NCc1c(F)cccc1F	-9
Cc1cc(C)cc(CN/C(=N\O)c2cccnc2Oc2ccc(Cl)cc2)c1	31
Cc1ccccc1-c1nc(CN(C)C2CCCCC2)co1	10
COc1ccc(-c2nc(CNCc3ccc(C(F)(F)F)cc3)co2)cc1	2
CCc1ccc(Oc2ncccc2/C(=N/O)NCc2ccccc2)cc1	99

Compound	% inhibition [%]
CC1CCC(C)N1/C(=N\O)c1ccc(Oc2ccc3ccccc3c2)nc1 (configuration not stated)	99
CC(NCc1coc(-c2ccccc2Cl)n1)c1ccccc1 (configuration not stated)	9
CCN(Cc1coc(-c2cccc3ccccc23)n1)c1ccc2c(c1)OCO2	29
CC1CC(C)CN(/C(=N\O)c2ccnc(Oc3ccc(F)c(Cl)c3)c2)C1 (configuration not stated)	16
CCOc1ccc(-c2nc(CN(C)CCc3ccccc3)co2)cc1	10
CCOc1ccccc1CN/C(=N\O)c1cccnc1Oc1ccc(Cl)cc1	87
FC(F)(F)c1cccc(CNCc2coc(-c3ccc(Cl)cc3Cl)n2)c1	-2
CSc1ccccc1Oc1ncccc1/C(=N/O)N1CCCCC1	8
COc1ccc(N2CCN(Cc3coc(-c4ccc(F)cc4)n3)CC2)cc1	-1
COc1cccc(CN/C(=N\O)c2cccnc2Oc2ccc(Cl)cc2)c1	98
CC(C)c1ccc(Oc2ncccc2/C(N)=N/O)cc1	16
O/N=C(\NCc1ccccc1)c1ccc(Oc2ccc(Cl)cc2)nc1	57
COc1cccc(CNCc2coc(-c3ccc(Cl)cc3Cl)n2)c1OC	6
Cc1ccccc1-c1nc(CNCCN2CCOCC2)co1	6
CCCCN(C)Cc1coc(-c2ccccc2)n1	6
CSCCN/C(=N\O)c1ccc(C)nc1Oc1ccc2ccccc2c1	7
Fc1ccc(-c2nc(CNCCN3CCCCC3)co2)cc1	-17
Fc1ccc(-c2nc(CNC34C[C@H]5C[C@@H](C3)C[C@@H](C4)C5)co2)cc1	58
CN1CCCC1CCN/C(=N\O)c1cccnc1Oc1ccc(Cl)cc1 (configuration not stated)	-1
Cc1ccc(-c2nc(Cn3cc(C)nc3C)co2)cc1	18
Brc1ccccc1-c1nc(CNC2CCN(Cc3ccccc3)C2)co1 (configuration not stated)	-6
Cc1cccc(Oc2ncccc2/C(=N/O)NC2CCC(C)CC2)c1C (configuration not stated)	20

Compound	% inhibition [%]
CC(C)COc1ncccc1/C(=N/O)NC1CCc2ccccc21 (configuration not stated)	-11
O/N=C(\NC1CCCC1)c1ccnc(Oc2cccc(F)c2)c1	82
COc1ccc(CN/C(=N\O)c2cccnc2Oc2ccccc2)cc1	14
Cc1ccc(N2CCN(Cc3coc(-c4cccc(F)c4)n3)CC2)cc1C	-4
Cc1cccc(Oc2ccc(/C(=N/O)n3ccnc3)cn2)c1	15
Cc1cccc(-c2nc(CN3CCN(c4cc(C)nc5ccccc45)CC3)co2)c1	27
Cc1cc(C)cc(Oc2ccc(/C(=N/O)NCc3ccccc3)cn2)c1	-3
CSc1ccc(Oc2ccc(/C(=N/O)NC3CC(C)CC(C)(C)C3)cn2)cc1 (configuration not stated)	-8
COCCN/C(=N\O)c1ccc(Oc2cc(C)cc(C(C)C)c2)nc1	17
Cc1ccc(/C(=N/O)N(C)Cc2ccco2)c(Oc2cccc(F)c2)n1	22
Cc1cc(Oc2ccc(/C(=N/O)NCc3ccccc3)cn2)cc(C(C)C)c1	14
CCOc1cccc(-c2nc(CNCCc3cccc(OC)c3)co2)c1	8
Fc1ccc(-c2nc(CNCc3ccncc3)co2)cc1	-3
CC(NCc1coc(-c2ccc(C(F)(F)F)cc2)n1)c1ccccc1 (configuration not stated)	2
CSc1ccccc1Oc1ncccc1/C(=N/O)Nc1ccccc1	71
Cc1ccc(-c2nc(CNCc3ccccc3)co2)cc1	-10
Cc1cccc(Oc2nc(C)ccc2/C(=N/O)NC2CCCC2)c1	11
Cc1cn(Cc2coc(-c3ccc(Cl)cc3Cl)n2)cn1	2
COc1cccc(CN/C(=N\O)c2ccc(Oc3ccc4oc5ccccc5c4c3)nc2)c1	16
Fc1ccccc1-c1nc(CNCc2cccc3ccccc23)co1	24
Cc1ccc(/C(=N/O)N2CCC(N(C)C)C2)c(Oc2ccc3ccccc3c2)n1 (configuration not stated)	20
Cc1cc(Oc2ncccc2/C(N)=N/O)cc(C(C)C)c1	20

Compound	% inhibition [%]
CC1CCCN1/C(=N\O)c1ccnc(Oc2ccc(Cl)cc2)c1 (configuration not stated)	-11
Cc1cc(Oc2ccc(/C(=N/O)N3CCCCCC3)cn2)cc(C(C)C)c1	21
O/N=C(\NC1CCCCC1)c1cccnc1Oc1c(F)cccc1F	99
Cc1ccc(/C(=N/O)NCc2ccccc2C)c(Oc2cccc(C(C)C)c2)n1	2
Cc1ccc(-c2nc(CN3CCC(N4CCCC4)CC3)co2)cc1	60
CSc1ccc(Oc2cc(/C(=N/O)NCC3CCCO3)ccn2)cc1 (configuration not stated)	6
Cc1ccc(Oc2ncccc2/C(=N/O)NC(C)C)c2c1CCC2	8
O/N=C(\Nc1ccccc1)c1cccnc1Oc1ccc2ccccc2c1	14
Cc1cc(Oc2ccc(/C(=N/O)N3CC(C)CC(C)C3)cn2)cc(C(C)C)c1 (configuration not stated)	4
CCOc1cccc(-c2nc(CNC(CC)c3ccccc3)co2)c1 (configuration not stated)	27
CCCCN(CCCC)CCCNCc1coc(-c2ccco2)n1	20
Cc1ccc(Oc2nc(C)ccc2/C(=N/O)NC2CCCC2)cc1	97
COc1cc(C)ccc1Oc1nc(C)ccc1/C(=N/O)NCC(C)(C)C	99
Cc1ccc(/C(=N/O)NC2CCc3ccccc32)c(Oc2c(F)c(F)cc(F)c2F)n1 (configuration not stated)	7
COc1ccc(CN/C(=N\O)c2ccc(Oc3cc(C)cc(C(C)C)c3)nc2)cc1	28
Cc1cc(C)cc(Oc2nc(C)ccc2/C(=N/O)NC2CC(C)CC(C)(C)C2)c1 (configuration not stated)	-4
Fc1cccc(-c2nc(CNCc3ccc(OC(F)(F)F)cc3)co2)c1	7
Cc1ccc(Oc2nc(C)ccc2/C(=N/O)NCc2c(F)cccc2F)c(C)c1	-3
c1ccc(-c2cn(Cc3coc(-c4cccc5ccccc45)n3)cn2)cc1	-1
O/N=C(\NCc1ccccn1)c1cccnc1Oc1ccc(F)cc1Cl	20
CN(CCCNCc1coc(-c2cccc(F)c2)n1)c1ccccc1	5
O/N=C(\NCC1CC1)c1ccc(Oc2cccc3c2CCCC3)nc1	77

Compound	% inhibition [%]
CC(C)(C)c1ccc(-c2nc(Cn3nc(N)cc3-c3ccccc3)co2)cc1	9
CCC(CC)N/C(=N\O)c1ccc(Oc2cc(Cl)ccc2Cl)nc1	84
Cc1ccc(Oc2cc(/C(=N/O)NCc3cccs3)ccn2)c2c1CCC2	3
Cc1ccc2cccc(Oc3cc(/C(=N/O)NCc4cccs4)ccn3)c2n1	6
O/N=C(\NCc1cccs1)c1cccnc1Oc1ccc2oc3ccccc3c2c1	75
CCOC(=O)C1CCCCN1Cc1coc(-c2ccccc2C)n1 (configuration not stated)	1
COc1ccc(Oc2nc(C)ccc2/C(=N/O)N(C)Cc2cccnc2)cc1	-3
Cc1cc(C)cc(Oc2ccc(/C(=N/O)NC3CCCCC3)cn2)c1	99
C[C@@H]1C(NCc2coc(-c3cccc4ccccc34)n2)C[C@H]2C[C@@H]1C2(C)C (some centres not stated)	95
CCCN(Cc1coc(-c2ccccc2Cl)n1)C(C)CC (configuration not stated)	-11
CCOc1ccccc1-c1nc(CN(CCC#N)C2CCCCC2)co1	-4
Cc1ccc(/C(=N/O)N2C(C)C=CC2C)c(Oc2ccc(F)c(Cl)c2)n1 (configuration not stated)	8
CC(C)COc1ncccc1/C(=N/O)N1CCN(c2ccc(F)cc2)CC1	0
CC(C)COc1ncccc1/C(=N/O)N1CCC(C)CC1	-1
CC(C)COc1ncccc1/C(=N/O)NC1CCCC1	97
Brc1ccccc1-c1nc(CNCCCn2ccnc2)co1	2
Cc1ccc2cccc(Oc3cc(/C(=N/O)N4C(C)CCCC4C)ccn3)c2n1 (configuration not stated)	19
COc1ccc(Oc2cc(/C(=N/O)N3CCN(c4ccccc4)CC3)ccn2)cc1	22
Cc1cc(Oc2ccc(/C(=N/O)NC3CC3)cn2)cc(C(C)C)c1	62

From ChEMBL document CHEMBL1857833, “Screening and optimization of specific chemical series against human African Trypanosomiasis (HAT)”
